# Results as given in paper PMC4552634, “A New Set of Chemical Starting Points with Plasmodium falciparum Transmission-Blocking Potential for Antimalarial Drug Discovery” (PLoS ONE, 2015).
# Read-outs that look alike come from different tables or passages of the source. The whole screen tested about 13,000 compounds, of which about 3,200 (25%) showed an effect of 50% or more. This is one part of the list.
# Tested on: P. falciparum stage V gametocytes
# Set-up: BacTiter-Glo ATP luminescence viability of purified stage V gametocytes in 384-well plates, per cent inhibition versus DMSO
# Details: 48 h, 5 µM, inhibitor
SMILES,% Inhibition [%],% Inhibition (% Inhibition) [%]
COCCNCc1cccc(-c2ccc3c(Nc4ccc(Oc5cccnc5)cc4)ccnc3c2)c1 [TCMDC-138487],75,–
CN(CCC1CCN(C(=O)/C=C/c2ccc(Cl)c(Cl)c2)CC1)C1CCC(c2c[nH]c3ccccc23)CC1 (stereo not drawn) [TCMDC-140107],60.82,–
CC[C@H]1CN2CC[C@H]1C[C@H]2[C@H](O)c1cc(N2CCC3CCCCC3C2)nc2ccc(OC)cc12 (some centres unmarked) [TCMDC-141440],90.7,–
COc1ccc(CCn2c(=N)c(C(=O)NCc3ccccc3)cc3c(=O)n4ccccc4nc32)cc1 [TCMDC-124472],34.54,–
C=C[C@H]1CN2CC[C@H]1C[C@H]2[C@H](O)c1ccnc2ccc(OC)cc12 [TCMDC-125479],–,-1.021
O=C(NOCCCCOc1ccc(Cl)c(Cl)c1)c1ccccc1 [TCMDC-131761],-3.28,–
CN(C)Cc1ccc(-c2cccc(NC(=O)c3cccc(Cl)c3)c2)cc1 [TCMDC-132644],-4.056,–
Cc1cc(CNC(=O)c2ccc(-c3ccc(-c4nc5cc(C(F)(F)F)ccc5[nH]4)s3)cc2)on1 [TCMDC-132481],-11.54,–
Nc1c(Cl)cc(C(O)CNCCCCCOCCCc2ccc3ncccc3c2)cc1Cl (stereo not drawn) [TCMDC-132087],57.03,–
CN(c1ccccc1C(=O)Nc1ccccc1Oc1ccccc1)S(=O)(=O)c1ccccc1 [TCMDC-125092],-61.36,–
CC(C)N(Cc1ccc(-c2ccc(C(F)(F)F)cc2)cc1)C(=O)Cn1c(SCc2cccc(F)c2F)cc(=O)c2cc(CN3CCCCC3)ccc21 [TCMDC-141593],103.1,–
CCCc1ccc(S(=O)(=O)Nc2ccc3c(c2)CCC3)cc1 [TCMDC-125822],10.44,–
CCOc1cc(C(C)C)ccc1N1CCN(CCCCNC(=O)c2ccc(NC(=O)c3ccc(Cl)cc3)cc2)CC1 [TCMDC-138519],-10.71,–
CN(C)CC(=O)N(Cc1ccc(Cl)c(Cl)c1)Cc1csc(-c2ccc(CNCc3ccccc3)cc2)n1 [TCMDC-141814],21.62,–
O=C(Nc1ccc2c(ccn2C2CCCN(Cc3cc(F)cc(F)c3F)CC2)c1)c1ccco1 (centres unmarked) [TCMDC-135087],26.42,–
C=CCNC(=O)CCCN=C(N)N [TCMDC-131668],6.787,–
COc1ccc2nccc([C@@H](O)CN3CCC(NCc4ccc5c(c4)N(C)C(=O)CO5)CC3)c2c1 [TCMDC-141093],-7.365,–
COc1ccc(NC(=O)/C=C/c2ccccc2Cl)cc1OCCN1CCC(N2CCCC2)CC1 [TCMDC-140919],-16.17,–
Cc1cc2c(cc1C(F)(F)F)N(C(=O)Nc1cccc(C(=O)NC3CCN(Cc4ccccc4)CC3)c1)CC2 [TCMDC-139972],-14.42,–
O=C(c1ccc(Cl)cc1)N1CCOC(CCN2CCC(c3ccccc3)CC2)(c2ccc(Cl)c(Cl)c2)C1 (stereo not drawn) [TCMDC-135351],-32.03,–
O=C(Nc1ccccc1)Nc1ccc(-c2cccc(-c3nc4ccc(C(F)(F)F)cc4[nH]3)c2)cc1 [TCMDC-133153],-37.9,–

SMILES,% Inhibition [%],% Inhibition (% Inhibition) [%]
NS(=O)(=O)c1ccc(CNC(=O)c2cnc3c(O)cccc3c2Nc2cccc(NC(=O)c3ccc(Cl)c(Cl)c3)c2)cc1.O=C(O)C(F)(F)F [TCMDC-139608],34.02,–
O=C(Nc1ccon1)c1cc(-c2cccnc2)nc2ccc(Br)cc12 [TCMDC-125217],-5.67,–
CC1CN(Cc2ccc(-c3ccc(-c4nc5cc(F)ccc5[nH]4)cc3)cc2)CC(C)O1.O=C(O)C(F)(F)F (centres unmarked) [TCMDC-133831],-15.75,–
N#Cc1ccc(N(CCOc2ccc(Cl)c(F)c2)Cc2ccccc2C(F)(F)F)cc1C(F)(F)F [TCMDC-132797],-6.991,–
CC(C)(CN1CCCC1)CN(Cc1ccc(-c2ccc(C(F)(F)F)cc2)cc1)C(=O)Cn1c(CCc2cccc(F)c2F)nc(=O)c2ccccc21 [TCMDC-141098],107.5,–
CC[C@H]1CN2CC[C@H]1C[C@H]2[C@H](O)c1cc(-c2cccc(C)c2)nc2ccc(OC)cc12 [TCMDC-141191],44.26,–
CCCCCCCN1CCC(CCNc2ccnc3ccc(OC)cc23)CC1 [TCMDC-139197],97.49,–
Cc1[nH]c2c(NCc3ccc(F)cc3)nccc2c1C [TCMDC-132310],15.19,–
Nc1nc(N)c2c(Sc3ccccc3)cccc2n1 [TCMDC-131943],8.754,–
COc1ccc(-c2nc(NC(=O)Cc3cccc(OC)c3)sc2C)cc1 [TCMDC-124331],95.1,–
O=C(Cc1ccc[n+]([O-])c1)Nc1ccc(-c2cccc(-c3nc4cc(C(F)(F)F)ccc4[nH]3)c2)cc1 [TCMDC-136991],-49.92,–
Cc1ccccc1N1CCN(c2ccc(C(=O)NC(C)C)cn2)CC1 [TCMDC-134577],-17.52,–
Cc1cc(CN2CCCN(c3ccc4c(c3)CCN(Cc3ccc(-c5ncc[nH]5)cc3)CC4)CC2)n(C)n1 [TCMDC-136550],22.45,–
Cc1cc(C)c(S(=O)(=O)N2CCCCC(c3cccc(C(F)(F)F)c3)=N2)c(C)c1 [TCMDC-134550],-57.26,–
Cc1cc(N(C)CCN(C)C)nc(Nc2ccc(Cl)cc2)n1 [TCMDC-137008],22.54,–
CCN(CC)CCN(CCCc1ccc(-c2ccc(C(F)(F)F)cc2)cc1)C(=O)Cn1c(CCc2cccc(F)c2F)nc(=O)c2c1CCC2 [TCMDC-140984],42.45,–
N#Cc1cccc(NC(=O)c2cccc(S(=O)(=O)NC3CCN(CC4CCCCC4)C3)c2)c1 (stereo not drawn) [TCMDC-132508],83.68,–
CCOc1ccc(N(CC)S(=O)(=O)c2cc(Br)cc3c2N(C(=O)C2CC2)CC3)cc1 [TCMDC-125469],14.82,–
FC(F)(F)c1ccc(-c2ccc(CNC3CCN(CCN4CCOCC4)CC3)cc2)cc1 [TCMDC-136025],39,–
O=C(O)C(F)(F)F.c1cncc(CCNCc2ccc(-c3cccc(-c4nc5ccccc5[nH]4)c3)cc2)c1 [TCMDC-132554],4.222,–
Nc1c2ccccc2nc2ccc(Cl)cc12 [TCMDC-132029],93.03,–

SMILES,% Inhibition [%],% Inhibition (% Inhibition) [%]
NCC1CCCN1Cc1ccc(-c2cccc(-c3nc4ccc(C(F)(F)F)cc4[nH]3)c2)cc1 (centres unmarked) [TCMDC-132990],70.04,–
CN1CCN(CCCN(C(=O)Nc2cc(C(F)(F)F)cc(C(F)(F)F)c2)c2ccccc2Cc2ccccc2)CC1 [TCMDC-136454],-18.83,–
CCNC[C@H]1CCCN1CCOc1ccc(-n2cnc3cc(-c4ccc(Cl)cc4)sc3c2=O)cc1OC [TCMDC-134841],68.56,–
Cc1[nH]c2c(c(=O)c1Cl)-c1ccc(Oc3cccc(C(F)(F)F)c3)cc1C2=O [TCMDC-136022],56.81,–
CC(C)N1CCC(N(Cc2ccc(-c3ccc(C(F)(F)F)cc3)cc2)C(=O)Cn2c(CCc3cccc(F)c3F)nc(=O)c3cccnc32)CC1 [TCMDC-136049],118.8,–
Nc1ncc(-c2cccc(CCN3CCOCC3)c2)cc1-c1nc2ccc(Br)cc2[nH]1 [TCMDC-133135],15.3,–
CN1CCN(CCCN(Cc2csc(-c3ccc(CNCc4ccccc4)cc3)n2)S(=O)(=O)c2cccc3cccnc23)CC1 [TCMDC-141598],96.08,–
CN(CCCCNC(=O)c1cc2ccccc2[nH]1)C1CC2(CCN(C(=O)OC(C)(C)C)CC2)c2ccccc21 (stereo not drawn) [TCMDC-132884],36.87,–
Cc1ccc(Cc2c(C)nc3nc(N)nc(N)c3c2C)cc1 [TCMDC-137657],-7.172,–
COC(=O)c1cccc(CNCc2ccc(-c3cccc(-c4nc5ccccc5[nH]4)c3)cc2)c1.O=C(O)C(F)(F)F [TCMDC-132555],70.67,–
CN1CCC(NCc2cccc(-c3cnc(NCc4ccccc4)nc3)c2)CC1 [TCMDC-134119],58.9,–
O=C(CC1CCCC1)N(Cc1ccc(-c2ccc(CNC3Cc4ccccc4C3)cc2)cc1)CC1CCCCN1 (centres unmarked) [TCMDC-141446],118.1,–
Cc1ccc(C)c(Cn2ccc3nc(N)nc(N)c32)c1 [TCMDC-137330],9.396,–
CCCCN(CCCC)CCNC(=O)c1ccc(-c2nc3ccc(Cl)cc3[nH]2)c(OCC)c1 [TCMDC-140909],-44.96,–
O=[N+]([O-])c1ccc(Nc2nc(N/N=C/c3cccc(O)c3)nc(N3CCCC3)n2)cc1 [TCMDC-123855],36.76,–
Cc1cc(NCCc2ccccc2)nc(/N=C(\N)Nc2cccc(Cl)c2)n1 [TCMDC-138364],54.32,–
CC(C)CC1(C(=O)OC(C)(C)C)CC(C(=O)OC(C)(C)C)C(c2cccs2)N1C(=O)c1ccc(C(C)(C)C)cc1 (centres unmarked) [TCMDC-138807],77.31,–
CS(=O)(=O)Nc1ccc2[nH]cc(C3CCN(CC4CCC(NC(=O)/C=C/c5ccc(Cl)c(Cl)c5)CC4)CC3)c2n1 (stereo not drawn) [TCMDC-140088],4.239,–
CC1(C)OC[C@]2(C)[C@@H](CC[C@]3(C)C4=CC(=O)CCC4CC[C@@H]23)O1 (some centres unmarked) [TCMDC-137379],35.88,–
CC[C@H]1CN2CC[C@@H]1C[C@H]2[C@H](O)c1cc(-c2ccc(F)cc2)nc2ccc(O)cc12 [TCMDC-141378],55.28,–
